Compound activity: PubChem BioAssay, National Center for Advancing Translational Sciences (NCATS)
A selection: hits, their analogues and other compounds. The true share with any hit is near 8%.
Lassa entry – qHTS for Inhibitors of binding or entry into cells for Lassa Virus | Lassa virus pseudotyped entry inhibition, cell-based qHTS | Potency, µM (top dose mostly 49.2 µM), usual class: inhibitors | actives 4.1% (n = 18,000) | AID 720533, 2013
MARV entry inh – qHTS for Inhibitors of binding or entry into cells for Marburg Virus; Marburg virus pseudotype entry/binding inhibition, cell-based; Potency, µM (top dose mostly 49.2 µM), usual class: inhibitors; actives 6.5% (n = 18,000); AID 720532, 2013
Of the large screens only hits and unclear results are named; the others gave an inactive call; ! = not active in a repeat. Calls follow the shape of the full dose curve; tested in HEK293 cells.

COc1ccc(C2/C=C\C(c3ccc(OC)cc3)N(Cc3ccc(F)cc3)C(=O)C(=O)N2Cc2ccc(F)cc2)cc1 (configuration not stated)	MARV entry inh 10µM
Cc1nnc(-c2ccc(C)c(-c3ccc(C(=O)Nc4cccc(C#N)c4)cc3)c2)o1	none (no result: Lassa entry)
CO/N=C(\C(=O)N[C@@H]1C(=O)N2C(C(=O)O)=C(CSc3nc(C)c(CC(=O)O)s3)CS[C@H]12)c1csc(N)n1	none
C=CCc1ccc(O)c(-c2cc(CC=C)ccc2O)c1	none
CCCOC(C(=O)OC1CCN(C)CC1)(c1ccccc1)c1ccccc1	Lassa entry 16µM, MARV entry inh 6.3µM
NC12CC3CC(CC(C3)C1)C2	MARV entry inh 32µM!
CCC[C@H]1CN(c2ccccc2)C(=O)[C@H]1CC(=O)Nc1ccccc1	none
COCC=CC1=CC2=CC(=O)C(C)(OC(=O)c3cnc4ccccc4n3)C(=O)C2=CN1CCc1c[nH]c2ccccc12 (configuration not stated)	none
CCN(CC)CC(O)CN1CCCCc2nc(C)c(C)cc21 (configuration not stated)	none
O=C(/C=C/c1ccc(O)cc1)c1cccs1	none
COc1ccc(-c2ccccc2[C@H]2[C@@H]3C=CC[C@@H](C)[C@@H]3C(=O)N2Cc2ccccc2)cc1	Lassa entry inconclusive, MARV entry inh 14µM
COc1ccc(CN2CCNCC2)c(OC)c1OC	none
Oc1cc(Cl)ccc1Oc1ccc(Cl)cc1Cl	Lassa entry 25µM!, MARV entry inh 35µM!
C[C@H]1[C@H]2CC[C@H]3C4CC=C5C[C@@H](N(C)C)CC[C@]5(C)C4CC[C@]23CN1C (some centres not stated)	MARV entry inh 11µM
CCN(CC)CCOC(=O)C1(c2ccc([N+](=O)[O-])cc2)CCCC1	MARV entry inh inconclusive
O=C(Nc1ccc(C(=O)N2CCCCC2)cc1)c1ccccc1	none
CCOC(=O)C1=CN(CCCc2cn(Cc3ccccc3)nn2)C(=O)NC1c1ccccc1 (configuration not stated)	none
CC(C)n1cnc2c(C(=O)N[C@H]3CN4CCC3CC4)cc(Cl)cc21	Lassa entry 35µM!, MARV entry inh 7.1µM
CC(=O)OC1CC[C@@]2(C)C3CC[C@@]4(C)C(CC5O[C@@]6(CCC(C)CO6)C(C)C54)C3CC[C@@H]2C1 (some centres not stated)	none
CCCNC(=O)OC[C@H]1O[C@H](CCON=CC[C@@H]2C=C[C@H](OC(C)=O)[C@@H](COC(C)=O)O2)C=C[C@H]1Oc1ccc(OC)cc1	none (no result: Lassa entry)
COCCNc1cc(-c2ccccc2CN(C)C)ncn1	none
Cc1cc(OCc2cn(CC(=O)c3ccc(O)cc3)nn2)cc(C)c1C	Lassa entry inconclusive
O=c1c2ccccc2oc2cc(O)c(C3COCC(CO)C(O)C(O)C3O)c(O)c12 (configuration not stated)	MARV entry inh 14µM
CCCCn1c(C)cc2c(c1=O)[C@H]1O[C@](CCCC)(Cc3cc(C#N)ccc31)O2	MARV entry inh inconclusive
NS(=O)(=O)c1ccc(N=Nc2c(O)[nH]c3ccc(C(=O)NCc4ccncc4)cc23)cc1	none (no result: Lassa entry)
CCCCOc1ccc(C(=O)CCN2CCCCC2)cc1	MARV entry inh inconclusive
C=CCCN(Cc1ccc(C)cc1)S(=O)(=O)C=C	none
Fc1ccc(C(c2ccc(F)cc2)N2CCN(C/C=C/c3ccccc3)CC2)cc1	Lassa entry 32µM!, MARV entry inh 2.5µM
O=C(OCc1cn([C@H]2C[C@H](c3ccc(Cl)cc3)N(C(=O)C3CCCCC3)C[C@H]2O)nn1)c1ccccc1	MARV entry inh inconclusive
COc1ccc2c(c1)[C@@]1(OCCC=C[C@@H]1C)C(=O)N2CC=C(C)CCC=C(C)C	none
C[C@]12CC[C@H](O)C[C@H]1CC[C@@H]1[C@@H]2CC[C@]2(C)[C@@H](c3ccc(=O)oc3)C[C@H]3O[C@]132	Lassa entry 2.8µM, MARV entry inh 2.5µM
OC1(c2ccc(Cl)cc2)CCN(Cc2c[nH]c3ccccc23)CC1	Lassa entry inconclusive, MARV entry inh 8.9µM
Nc1c2ccccc2nc2ccccc12	Lassa entry inconclusive, MARV entry inh 14µM
OC1(c2cccnc2)CCN(Cc2ccc3c(c2)CN(Cc2ccc(Cl)cc2)CCO3)CC1	none
O=C(NC1CCN(Cc2ccccc2)CC1)c1ccc(I)cc1	none
C[C@H](CSC(=O)c1ccccc1)C(=O)N1C[C@@H](Sc2ccccc2)C[C@H]1C(=O)O	none
O=C(Nc1n[nH]c2nc(-c3ccco3)ccc12)C1CC1	none (no result: Lassa entry)
O=C(c1ccc(Nc2nccc(-c3cc4ccccc4s3)n2)cc1)N1CCC(N2CCCC2)CC1	Lassa entry inconclusive, MARV entry inh 2.2µM
CCCC=Cc1ccc(CN2C(CC(C)C)C(=O)N(Cc3cn(CCC4OCCO4)nn3)CCS2(=O)=O)cc1 (configuration not stated)	MARV entry inh inconclusive
COc1ccc(CC2NC[C@H](O)[C@H]2OC(C)=O)cc1 (some centres not stated)	Lassa entry 0.32µM, MARV entry inh 0.32µM
CC(C)OC(=O)Nc1cccc(Cl)c1	none
CCS(=O)(=O)N1CCC[C@H]2CN3CCc4cc(OC)ccc4[C@@H]3C[C@@H]21	none
COC(=O)[C@@H]1CC[C@H](C)[C@@H](c2ccc(C)cc2)N1C(=O)c1ccc(C=NO[C@H](C)CN2CCCc3nc(C)c(C)cc32)cc1	MARV entry inh inconclusive
C[C@H]1[C@@H](C(=O)N2CCCC2)CC(=O)C(=NOCc2ccccc2)C[C@H]1c1ccccc1	none (no result: Lassa entry)
CC(CN(C)C)CN1c2ccccc2Sc2ccc(C(F)(F)F)cc21 (configuration not stated)	Lassa entry 32µM, MARV entry inh 10µM
CCCCCCCC/C=C\CCCCCCCC(=O)N[C@H](CO)Cc1ccc(O)cc1	Lassa entry 14µM, MARV entry inh inconclusive
CC1(C)O[C@@H](C(O)(c2cc(C(F)(F)F)cc(C(F)(F)F)c2)c2cc(C(F)(F)F)cc(C(F)(F)F)c2)[C@H](C(O)(c2cc(C(F)(F)F)cc(C(F)(F)F)c2)c2cc(C(F)(F)F)cc(C(F)(F)F)c2)O1	none
COC(=O)N[C@H](C(C(=O)OC)=C(C)NCc1ccccc1)c1cccs1	none (no result: Lassa entry)
CCOC(=O)c1c(C)n(C)c2ccc(O)cc12	none
